The results in this text go back to PubChem BioAssay (NCI).

Common to all, as to assay: NCI-60 one-dose screen, 48 h (100 = growth as untreated, 0 = no growth, -100 = all killed)
Common to all, as to details: 10 µM

Assay [1] has as its system RPMI-8226 leukemia.
For assay [2], the system named is OVCAR-5 ovarian.
Assay [3] has as its system OVCAR-4 ovarian.
The test system of assay [4] is SK-OV-3 ovarian.
Assay [5] deals with IGROV1 ovarian.
Assay [6] deals with OVCAR-3 ovarian.
Assay [7] concerns HS 578T breast.
The subject of assay [8] is NCI/ADR-RES ovarian.
For assay [9], the system named is T-47D breast.
Assay [10] relates to BT-549 breast.
The test system of assay [11] is MDA-MB-435 melanoma.
Assay [12] relates to MCF7 breast.
Assay [13] concerns HCT-116 colon.
Assay [14] concerns KM12 colon.
Assay [15] concerns SW-620 colon.
Assay [16] has as its system HCC-2998 colon.
The subject of assay [17] is OVCAR-8 ovarian.

This is part of a sample that, as a whole, favours compounds with a hit. Of some 83,000 tested, about 20% had one in any assay.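 Results are percent growth after 48 hours of single-concentration exposure. 100 means growth as in untreated cells, lower positive values show inhibition; negative values down to -100 show cell death.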 A number with no mark means an inactive call. Active and inactive are the calls of the source. Rule for the calls: active = growth percent below 10; inactive = the rest.

Turning to `O=C(CNC(=O)OCc1ccccc1)NCC(=O)Oc1ccc([N+](=O)[O-])cc1`, the growth in [1] was 112%; in [2], 109%; in [3] it was 99.2%; in [4], 100%; in [5] it was 109%; in assay [6], 111%. Moreover, the growth is 137% in assay [7]; 96.2% in [8]; 103% in assay [9]; 101% in assay [10]; 98.4% in assay [11]; 95.8% in [12]. Further, the growth in assay [13] was 93.7%; in assay [14] it was 102%.

On to `Cc1cccc2c(NCCN(C)C)c3cccc(C(=O)NCCN(C)C)c3nc12`, for which the growth in assay [1] is -34.6% (active); in assay [2], 26.1%; in [3], -44% (active); in [4] it was 19.7%; in assay [5], -61% (active); in [6] it was 13.9%. Besides, the growth is 10.2% in assay [7]; -3.11% (active) in assay [8]; 29.3% in [9]; 18.2% in assay [10]; 8.12% (active) in assay [11]; 4.11% (active) in [15]. Besides, the growth in [12] was 2.67% (active); in assay [13] it was 8.86% (active); in assay [16], -22.8% (active); in [14], -27.6% (active).

Turning to `CCN(CC)CCNC(=O)c1ccc(NC(C)=O)cc1`, the growth in [1] is 112%; in assay [17] it was 106%; in [3] it was 108%; in [4] it was 102%; in assay [5], 112%; in [6] it was 121%. Also, the growth in assay [7] was 99.8%; in [8] it was 96.9%; in assay [9], 99.7%; in [10] it was 106%; in assay [11], 101%; in assay [15], 107%. Besides, the growth in assay [12] was 101%; in [13], 105%; in assay [16] it was 102%; in assay [14] it was 108%.

As to `CCOCCOCCOCCOCCOCCOCCOCCOCCOCCO` (tested in a mixture with another compound), the growth is -33.3% (active) in [1]; 5.89% (active) in assay [17]; 21.3% in [3]; 38.2% in assay [4]; 30.2% in [5]; -16.8% (active) in assay [6]. Further, the growth in [7] is 39.6%; in assay [8], 55.7%; in [9], 16.6%; in [10], -52.7% (active); in [11] it was 19.4%; in [15], 18.6%. Moreover, the growth in assay [12] was 3.56% (active); in [13] it was 3.57% (active); in assay [16], 9.05% (active); in [14], -18.3% (active).

For the molecule `O=C1/C(=C\c2ccc(Br)cc2)CN(C(=O)c2ccccc2F)C/C1=C\c1ccc(Br)cc1`, the growth in [17] is 1.47% (active); in assay [2], 69.4%; in assay [3], 18.2%; in assay [4], 27.2%; in [5], -31.4% (active); in assay [6], -52.6% (active). Also, the growth in assay [7] was 24.1%; in assay [8], 12.7%; in assay [9], 53.3%; in [10] it was -0.615% (active); in assay [11] it was -44.9% (active); in assay [15], -56.4% (active). For the same molecule, the growth was -33.5% (active) in assay [12], -76.1% (active) in assay [13] and -81.3% (active) in [16].

For the molecule `CN1CC[C@@H](c2c(O)cc(O)c3c(=O)cc(-c4ccccc4Cl)oc23)[C@@H](O)C1`, the growth was -32.3% (active) in [1]; 16.4% in assay [2]; -26.7% (active) in [3]; 47.6% in [4]; -37.1% (active) in assay [5]; 13.6% in assay [6]. In addition, the growth in [7] was 12.9%; in assay [8] it was 12.2%; in assay [9], 4.59% (active); in assay [11] it was -91.2% (active); in assay [15], 9.83% (active); in [12], 9.53% (active). Moreover, the growth was 8.46% (active) in assay [13], -34% (active) in assay [16] and -34% (active) in assay [14].

As for `CCc1ccc2c(c1)N(CCO)C1=C(C(=O)OC1)C2c1ccccc1` (centres undefined), the growth is 101% in [1]; 93.9% in [2]; 104% in [3]; 94.9% in assay [4]; 95.8% in assay [5]; 111% in assay [6]. Moreover, the growth in assay [7] is 125%; in [8], 78.7%; in assay [9], 95.6%; in assay [10] it was 87.7%; in assay [11], 21.6%; in assay [15] it was 97.2%. Further, the growth in assay [12] was 92.2%; in assay [13], 89.3%; in [14], 76.1%.

With `CN(C)CCN1C(=O)c2cccc3cc(N)cc(c23)C1=O`, the growth is 1.78% (active) in assay [1]; 47.2% in assay [2]; -5.76% (active) in assay [3]; 36.9% in assay [4]; -39.9% (active) in assay [5]; 56.2% in [6]. Moreover, the growth in assay [7] is 57.6%; in assay [8], 32.3%; in assay [9], 12.4%; in assay [10], 46.9%; in assay [11], 33.7%; in assay [15] it was 21%. The growth in assay [12] is 7.96% (active); in [13], 13.7%; in assay [16], 15.4%; in assay [14], 28.8%.

Consider `C/C(=N\Nc1nc2ccccc2s1)c1ccncn1`, for which the growth in assay [1] is -26.4% (active); in assay [2], 38.9%; in assay [3], -12.3% (active); in assay [4], 37.7%; in assay [5], -22.2% (active); in assay [6], 21.2%. The growth in assay [7] is 73.5%; in assay [8] it was 22.9%; in [9] it was -0.411% (active); in assay [10] it was 46.3%; in assay [11] it was 46.2%; in assay [15], 31.2%. Besides, the growth is 4.99% (active) in assay [12], 5.21% (active) in assay [13], 46.3% in assay [16] and 39.1% in assay [14].

On to `COc1ccc(Cl)cc1-n1nnc(-c2nc3ccccc3[nH]2)c1N`, for which the growth in assay [17] was 82.4%; in [2], 96.2%; in assay [3], -79.9% (active); in assay [4], 62.6%; in assay [5], 85.5%; in assay [6], 86.7%. For the same molecule, the growth was 43.3% in assay [7]; 92.1% in assay [8]; 67.5% in assay [9]; 98.8% in assay [10]; 88.6% in assay [11]; 75.6% in [15]. In addition, the growth in [12] was 94.3%; in [13], 55.4%; in assay [16], 93.4%.
